Records with an inconclusive call do not appear. Active and inactive are the calls of the source. How the source made its calls, unless noted: active means hit-call score of the fitted dose curve at least 0.9, where 1 is the maximum; inconclusive means response in the unintended direction; inactive means score below 0.9.
Experiments:
[1] = TOX21_p53_BLA_p2_viability: Viability Assessment in the Tox21 HCT-116 p53 Agonism Beta-lactamase Assay, Phase 2 (AID 2283591);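 further: compound exposure lasted 16 h at 37 °C; actives lower the ATP signal meaning cytotoxicity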
In short: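 HCT116 p53-bla cells, 4000/well, dosed after 5 h plating (217-fold dilution of DMSO stocks) and incubated 16 h at 37C. Viability taken as cellular ATP by CellTiter-Glo luminescence after 30 min RT; signal loss marks cytotoxicity.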

[2] = biological target: Cellular tumor antigen p53 (Homo sapiens) (UniProt P04637); assay: TOX21_p53_BLA_p2_ratio: Tox21 HCT-116 p53 Agonism Beta-lactamase Assay, Ratio, Phase 2 (AID 2283592)
In short: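 Human colon HCT116 cells with an inducible p53 beta-lactamase reporter are exposed to test chemicals for 16 h at 37C. Reporter induction is read as the 460/530 nm emission ratio after CCF4-AM loading, normalized to DMSO.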

[3] = TOX21_p53_BLA_p3_viability: Viability Assessment in the Tox21 HCT-116 p53 Agonism Beta-lactamase Assay, Phase 3 (AID 2283593);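 further: cells exposed to compound for 16 h before reading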
In short: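 HCT116 cells, 4000/well, dosed 5 h after plating by pin transfer (217-fold dilution from DMSO stock) and incubated 16 h at 37C, 5% CO2. Viability read as ATP luminescence with CellTiter-Glo after 30 min at room temperature.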

[4] = biological target: Cellular tumor antigen p53 (Homo sapiens) (UniProt P04637); assay: TOX21_p53_BLA_p3_ratio: Tox21 HCT-116 p53 Agonism Beta-lactamase Assay, Ratio, Phase 3 (AID 2283596)
In short: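 HCT116 p53-bla cells (4000/well) given compound in DMSO (217-fold dilution) after 5 h, incubated 16 h at 37C. CCF4-AM substrate 2 h at room temperature; 460/530 nm emission ratio, gain fitted against DMSO.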

[5] = biological target: Cellular tumor antigen p53 (Homo sapiens) (UniProt P04637); assay: TOX21_p53_BLA_p5_ratio: Tox21 HCT-116 p53 Agonism Beta-lactamase Assay, Ratio, Phase 5 (AID 2283599)
In short: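 HCT-116 p53-bla cells (4000/well) plated 5 h, dosed with compound (217-fold DMSO dilution) for 16 h at 37 C; CCF4-AM substrate 2 h at room temperature. Activity is the 460/530 nm emission ratio (405 nm excitation), fitted in gain-of-signal direction versus DMSO.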

[6] = TOX21_p53_BLA_p4_viability: Viability Assessment in the Tox21 HCT-116 p53 Agonism Beta-lactamase Assay, Phase 4 (AID 2283597);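 further: hits lower the luminescence signal meaning cytotoxicity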
In short: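 Luminescent ATP readout (CellTiter-Glo, 30 min, room temperature) in the same wells as the p53 bla ratio. HCT116 cells were treated for 16 h at 37C with DMSO-dissolved compounds.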

[7] = biological target: Cellular tumor antigen p53 (Homo sapiens) (UniProt P04637); assay: TOX21_p53_BLA_p4_ratio: Tox21 HCT-116 p53 Agonism Beta-lactamase Assay, Ratio, Phase 4 (AID 2283601)
In short: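 HCT-116 p53 beta-lactamase reporter cells (4000/well) preincubated 5 h, then compound (217-fold dilution of DMSO stock) for 16 h at 37C. CCF4-AM substrate added 2 h at room temperature; 460/530 nm emission ratio fitted upward versus DMSO.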

[8] = TOX21_p53_BLA_p5_viability: Viability Assessment in the Tox21 HCT-116 p53 Agonism Beta-lactamase Assay, Phase 5 (AID 2283600)
In short: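 Seeded cells (4000/well) settle 5 h before compound addition. Plates then incubate 16 h at 37C, receive FRET substrate for 2 h, and finally CellTiter-Glo, with luminescence measured after a 30 min room-temperature incubation.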

[9] = CCTE_Harrill_HTTr_Viability_MCF7: CCTE's 6-hour Cell Viability Assessment for the High-Throughput Transcriptomics (HTTr) Platform, in MCF-7 cells cultured in DMEM + 10% fetal bovine serum, Harrill Lab (AID 2284010; active means hit-call score of the fitted dose curve at least 0.9, where 1 is the maximum; inactive means score below 0.9)
In short: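 Membrane integrity was scored by high-content imaging of propidium iodide dye exclusion after a 6 h exposure across an eight-point dilution series. Data were fitted bidirectionally relative to DMSO as negative control and baseline.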

[10] = CCTE_Harrill_HTTr_Apoptosis_MCF7: CCTE's 6-hour Apoptosis Assessment for the High-Throughput Transcriptomics (HTTr) Platform, in MCF-7 cells cultured in DMEM + 10% fetal bovine serum, Harrill Lab (AID 2284011; active means hit-call score of the fitted dose curve at least 0.9, where 1 is the maximum; inactive means score below 0.9)
In short: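 Apoptosis in MCF-7 cells grown in DMEM with 10% fetal bovine serum was scored after a six hour exposure by high content imaging of caspase-3/7 activation (CellEvent Caspase 3/7 Green), with DMSO serving as negative control and baseline.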

[11] = CCTE_Harrill_HTTr_CellCount_MCF7: CCTE's Cell Proliferation Assessment for the High-Throughput Transcriptomics (HTTr) Platform, Harrill Lab (AID 2284012);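 further: cells exposed to compound for six hours; intended direction is loss of nuclei count meaning fewer cells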
In short: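 MCF-7 cells were exposed for 6 h to an eight-point dilution series; Hoechst-labeled nuclei were counted by high content imaging. Curves were fitted bidirectionally against DMSO as negative control and baseline, with signal loss indicating reduced cell count.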

[12] = test system: Brachyury (BRA) Protein Expression, Deisenroth Lab, TBXT (gene 6862); assay: CCTE_Deisenroth_DEVTOX-GLR_legacy_Bra: (Legacy) CCTE's DevTox GLR-Endo Assay Evaluation of Brachyury (BRA) Protein Expression, Deisenroth Lab (AID 2284329; active means hit-call score of the fitted dose curve at least 0.9, where 1 is the maximum; inactive means score below 0.9)
In short: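 RUES2-GLR human pluripotent cells are differentiated for 48 h and receive two chemical exposures 24 h apart, at 10 concentrations from 1 nM to 200 uM. Cells are fixed, nuclei stained and imaged. Bra+ cells are those with mean Bra intensity over 5x BMAD above the pluripotent control median, expressed as a percentage of cell count, after subtracting the 0.2% DMSO control median.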

[13] = test system: SRY-box transcription factor 17 (SOX17) Protein Expression, Deisenroth Lab, SOX17 (gene 64321); assay: CCTE_Deisenroth_DEVTOX-GLR_legacy_Sox17: (Legacy) CCTE's DevTox GLR-Endo Assay Evaluation of SRY-box transcription factor 17 (SOX17) Protein Expression, Deisenroth Lab (AID 2284341; active means hit-call score of the fitted dose curve at least 0.9, where 1 is the maximum; inactive means score below 0.9); conditions: actives raise or lower the signal
In short: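 Using the RUES2-GLR line, compounds are tested as 10-point series during 48-h defined-media differentiation. Sox17 reporter fluorescence per cell determines positivity; endpoint is percentage positive, analysed bidirectionally versus DMSO baseline.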

[14] = test system: SRY-box transcription factor 2 (SOX2) Protein Expression, Deisenroth Lab, SOX2 (gene 6657); assay: CCTE_Deisenroth_DEVTOX-GLR_legacy_Sox2: (Legacy) CCTE's DevTox GLR-Endo Assay Evaluation of SRY-box transcription factor 2 (SOX2) Protein Expression, Deisenroth Lab (AID 2284346; active means hit-call score of the fitted dose curve at least 0.9, where 1 is the maximum; inactive means score below 0.9)
In short: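 RUES2-GLR human pluripotent cells were differentiated for 48 h with two chemical doses 24 h apart, over 1 nM-200 uM. Sox2+ cells were those above 5x BMAD of the endoderm-control median; percent Sox2+ minus the 0.2% DMSO median was used, from n=4 replicates.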

[15] = test system: Brachyury (BRA) Protein Expression, TBXT (gene 6862); assay: CCTE_Deisenroth_DEVTOX-GLR_Endo_BRA: CCTE's DevTox GLR-Endo Assay Evaluation of Brachyury (BRA) Protein Expression, Deisenroth Lab (AID 2284417; active means hit-call score of the fitted dose curve at least 0.9, where 1 is the maximum; inactive means score below 0.9)
In short: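 Percent BRA+ (mesoderm) RUES2-GLR cells after 48 h differentiation with two exposures, 1 nM - 200 uM; 0.2% DMSO control subtracted.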

[16] = CCTE_Deisenroth_DEVTOX-GLR_Endo_CellCount: Viability Assessment in CCTE's DevTox GLR-Endo Assay, Deisenroth Lab (AID 2284420; active means hit-call score of the fitted dose curve at least 0.9, where 1 is the maximum; inactive means score below 0.9)
In short: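 Measured 48 h after dosing: fluorescent nuclei counted by imaging in human RUES2-GLR cells under defined differentiation media, tested at 1 nM - 200 uM. Values are percent cell-count change relative to 0.2% DMSO.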

[17] = test system: SRY-box transcription factor 17 (SOX17) Protein Expression, Deisenroth Lab, SOX17 (gene 64321); assay: CCTE_Deisenroth_DEVTOX-GLR_Pluri_SOX17: CCTE's DevTox GLR-Pluri Assay Evaluation of SRY-box transcription factor 17 (SOX17) Protein Expression, Deisenroth Lab (AID 2284427)
In short: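 Using an inducible fluorescent SOX17 reporter in human pluripotent RUES2-GLR cells, compounds (1 nM - 200 uM) were given twice over 48 h differentiation. Percent SOX17+ cells minus DMSO control came from high-content image analysis.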

[18] = test system: SRY-box transcription factor 2 (SOX2) Protein Expression, Deisenroth Lab, SOX2 (gene 6657); assay: CCTE_Deisenroth_DEVTOX-GLR_Pluri_SOX2: CCTE's DevTox GLR-Pluri Assay Evaluation of SRY-box transcription factor 2 (SOX2) Protein Expression, Deisenroth Lab (AID 2284428; active means hit-call score of the fitted dose curve at least 0.9, where 1 is the maximum; inactive means score below 0.9)
In short: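 Percent SOX2+ RUES2-GLR cells, determined by fluorescence microscopy after 48 h and two 24-h-interval chemical exposures spanning 1 nM–200 uM, served as the endpoint. Values are expressed relative to 0.2% DMSO; total cell counts assessed viability.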

[19] = test system: Brachyury (BRA) Protein Expression, Deisenroth Lab, TBXT (gene 6862); assay: CCTE_Deisenroth_DEVTOX-GLR_Pluri_BRA: CCTE's DevTox GLR-Pluri Assay Evaluation of Brachyury (BRA) Protein Expression, Deisenroth Lab (AID 2284429)
In short: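 RUES2-GLR human pluripotent cells differentiated 48 hours with two chemical exposures 24 hours apart, 10-point series 1 nM–200 uM. Fixed, nuclear-stained, imaged; endpoint is percent BRA+ cells minus 0.2% DMSO control.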

[20] = CCTE_Deisenroth_DEVTOX-GLR_Pluri_CellCount: Viability Assessment in CCTE's DevTox GLR-Pluri Assay Evaluation of Total Cell Counts, Deisenroth Lab (AID 2284430; active means hit-call score of the fitted dose curve at least 0.9, where 1 is the maximum; inactive means score below 0.9)
In short: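 RUES2-GLR human pluripotent cells, seeded 24 h, then differentiated 48 h with two chemical exposures 24 h apart; 10-point series 1 nM - 200 uM. Fixed, nuclear-stained, imaged (5 fields/well); nuclei count as % change vs 0.2% DMSO.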

Measured: AC50

Cellular tumor antigen p53 (Homo sapiens), sequence (P04637 whole entry, looked up): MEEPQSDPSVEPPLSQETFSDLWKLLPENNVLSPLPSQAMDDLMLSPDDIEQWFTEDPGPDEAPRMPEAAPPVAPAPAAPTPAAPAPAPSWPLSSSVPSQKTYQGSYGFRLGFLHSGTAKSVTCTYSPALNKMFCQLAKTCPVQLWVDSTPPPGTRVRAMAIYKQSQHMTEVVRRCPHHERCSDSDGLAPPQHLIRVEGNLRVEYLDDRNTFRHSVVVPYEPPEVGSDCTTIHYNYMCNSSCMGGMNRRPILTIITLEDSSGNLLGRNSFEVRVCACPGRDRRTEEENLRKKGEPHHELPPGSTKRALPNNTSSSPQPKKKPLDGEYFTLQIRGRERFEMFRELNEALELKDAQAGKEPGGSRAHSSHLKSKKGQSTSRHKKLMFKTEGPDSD

CCCNC(C)C(=O)Nc1ccccc1C (stereo not drawn)
inactive: [1] | [2] | [3] | [4] | [5]

NC(=S)N/N=C/c1cccnc1
inactive: [1] | [2] | [3] | [4] | [6] | [7]

N#CCC(=O)O
inactive: [1] | [2] | [3] | [4] | [6] | [8] | [9] | [10] | [11]

O=C(CO)[C@@H](O)[C@H](O)[C@H](O)CO
inactive: [1] | [2] | [3] | [4] | [6] | [7]

OCCSc1ccccc1
inactive: [1] | [2] | [3] | [4] | [6] | [7]

CCn1cc(C(=O)O)c(=O)c2cnc(N3CCCC3)nc21
inactive: [1] | [2] | [3] | [4] | [5] | [8]

CN1CC(O)c2cc(N=NC(N)=O)c(O)cc21 (stereo not drawn)
inactive: [1] | [2] | [3] | [4] | [5] | [8]

O=C(c1ccc(F)cc1)C1CCN(CCn2c(=O)[nH]c3ccccc3c2=O)CC1
active: [13] 39.9 µM | [14] 9.92 µM | [15] 70 µM | [16] 58.4 µM | [17] 100 µM | [18] 19.8 µM | [19] 127 µM
not listed: [5] | [9] | [10] | [11]
inactive: all other assays above

O=c1n(CCCN2CCN(c3cccc(Cl)c3)CC2)nc2ccccn12
inactive: [1] | [2] | [3] | [4] | [6] | [8] | [7] | [9] | [10] | [11]

CCOc1ccc(Cc2nccc3cc(OCC)c(OCC)cc23)cc1OCC
inactive: [1] | [2] | [3] | [4] | [6] | [7]

OCC(CBr)(CBr)CBr
inactive: [1] | [2] | [3] | [4] | [6] | [7]

CN1C(C(=O)Nc2ccccn2)=C(O)c2ccccc2S1(=O)=O
inactive: [1] | [2] | [3] | [4] | [5] | [8] | [7]

CC(C)C[P+](C)(CC(C)C)CC(C)C
inactive: [1] | [2] | [3] | [4] | [5] | [8] | [7]

O=c1[nH]c(=O)n([C@H]2C[C@H](O)[C@@H](CO)O2)cc1I
inactive: [1] | [2] | [3] | [4] | [5] | [8] | [7]

CCCCCCCCCCOc1cc2c(=O)c(C(=O)OCC)c[nH]c2cc1OCC
inactive: [1] | [2] | [3] | [4] | [5] | [8] | [7]

CCCCCCCCCCCCCCCC(=O)OCC(COC(=O)CCCCCCCCCCCCCCC)OC(=O)CCCCCCCCCCCCCCC
inactive: [1] | [2] | [3] | [4] | [5] | [8] | [7]

CCc1nnc(NS(=O)(=O)c2ccc(N)cc2)s1
inactive: [1] | [2] | [3] | [4] | [5] | [8]

CCCC(CCC)C(=O)OC1C[C@H]2CC[C@@H](C1)[N+]2(C)C (stereo partly drawn)
inactive: [1] | [2] | [3] | [4] | [5] | [8] | [7]

O=C(c1ccc(O)cc1)c1ccc(Cl)cc1
active: [2] 70.5 µM | [4] 80 µM | [5] 74.9 µM | [7] 86.9 µM
inactive: [1] | [3] | [8]

CCN[C@@H]1C[C@H](N)[C@@H](OC2OC(CN)=CCC2N)[C@H](O)[C@H]1O[C@H]1OC[C@](C)(O)[C@H](NC)[C@H]1O (stereo partly drawn)
inactive: [1] | [2] | [3] | [4] | [5] | [8] | [7]

COc1cc(NS(=O)(=O)c2ccc(N)cc2)nc(OC)n1
inactive: [1] | [2] | [3] | [4] | [5] | [8] | [7]

[O-][N+](=Nc1ccccc1)c1ccccc1
inactive: [1] | [2] | [3] | [4] | [5] | [8] | [7]

From PubChem BioAssay (EPA / NIEHS)
